In PubChem BioAssay (NCI):
The panel holds about 83,000 compounds, 20% with a hit somewhere; the sample as a whole holds those more often.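 Treatment: one concentration, 48 hours, 96-well format. Scoring: percent growth, with anything below 10 considered active.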 Values without a mark were called inactive. The source made the active and inactive calls.

Key:
Assay in all cases: NCI-60 one-dose screen, 48 h (100 = growth as untreated, 0 = no growth, -100 = all killed)
Conditions in all cases: 10 µM unless noted
[1] = test system: RPMI-8226 leukemia
[2] = test system: OVCAR-8 ovarian
[3] = test system: OVCAR-5 ovarian
[4] = test system: OVCAR-4 ovarian
[5] = test system: SK-OV-3 ovarian
[6] = test system: OVCAR-3 ovarian
[7] = test system: HS 578T breast
[8] = test system: NCI/ADR-RES ovarian
[9] = test system: T-47D breast

| Compound | growth [1] | growth [2] | growth [3] | growth [4] [%] | growth [5] [%] | growth [6] | growth [7] | growth [8] | growth [9] [%] |
| --- | --- | --- | --- | --- | --- | --- | --- | --- | --- |
| Cc1ccc([N+](=O)[O-])cc1NC(=O)Nc1cccc(F)c1 | 19.4% | 71.6% | 89.6% | 50.3 | 98.7 | 51.8% | 120% | 64.3% | 29.8 |
| CC[N+](CC)(CCOCCOCC[N+](CC)(CC)Cc1ccc([N+](=O)[O-])cc1)Cc1ccc([N+](=O)[O-])cc1 | 96.6% | 103% | 98.8% | 106 | 112 | 116% | 133% | 98.9% | 95.3 |
| CN1CCCC1c1cccnc1 (centres undefined) | 70.7% | 111% | -6.38% (active) | 104 | 116 | 117% | 112% | -37% (active) | 110 |
| Nc1nc(Cl)c2[nH]cnc2n1 | 107% | 109% | 93.5% | 101 | 93.2 | 125% | 117% | 51% | 103 |
| N#Cc1c2ccccc2c2n1-c1ccccc1OC(c1ccccc1)C2=O (centres undefined) | 18.1% | 11.6% | 56.1% | 14.6 | 65.4 | 41.1% | 40.1% | 14% | 23.2 |
| Nc1nonc1-c1nc2ccccc2n1CC(=O)Nc1ccc2c(c1)COC2=O | 99.1% | 94.3% | 94% | 93 | 90.9 | 94.2% | 65.9% | 85.6% | 85.8 |
| Nc1cc(Cl)c(S(N)(=O)=O)cc1S(N)(=O)=O | 122% | 115% | 102% | 96.6 | 117 | 137% | 106% | 35.1% | 117 |
| COc1cc(/C=C2\CCC/C(=C\c3ccc(OCC4CO4)c(OC)c3)C2=O)ccc1OCC1CO1 (centres undefined) | -2.29% (active) | 0.499% (active) | 86% | 47.1 | 20.1 | -22.8% (active) | 23.4% | 56.8% | 46.3 |
| COc1ccc(Cn2cc3c(c2-c2ccccc2)CCc2cncnc2-3)cc1 | 19.6% | 70.5% | 76.7% | 93.1 | 76.8 | 29.6% | 63.2% | 12.3% | 46.7 |
| COc1cc(/C=C/C(=O)Nc2ccc3c(c2)/C(=C\c2cccn2C)C(=O)N3)cc(OC)c1OC | -17.8% (active) | 37% | 99.5% | 50.3 | 81.5 | 41.7% | 4.35% (active) | 84.2% | 15 |
| COc1ccc(C(=O)C(C)Br)cc1OC (centres undefined) | 85.5% | 88.3% | 84.7% | 84 | 115 | 61.5% | 95.2% | 96.1% | 82.6 |
| COC1CC2CCC(C)C(O)(O2)C(=O)C(=O)N2CCCCC2C(=O)OC(C(C)CC2CCC(O)C(OC)C2)CC(=O)C(C)C=C(C)C(O)C(OC)C(=O)C(C)CC(C)/C=C/C=C/C=C1C (centres undefined) | 23.5% | 38.2% | 59.2% | 34.5 | 52.9 | 50% | 45.2% | 49.1% | 31.1 |
| Cc1cc(NC(=O)c2ccc(N)cc2)ccc1N=Nc1ccc2c(O)c(N=Nc3ccc(Cl)c(S(=O)(=O)O)c3)c(S(=O)(=O)O)cc2c1 | 65.6% | 70.2% | 92.2% | 106 | 88.6 | – | 103% | 76.1% | 70.9 |
| CO[C@H]1/C=C/O[C@@]2(C)Oc3c(C)c(O)c4c(O)c(c(/C=N/N5C(C)CN(Cc6ccccc6)CC5C)c(O)c4c3C2=O)NC(=O)/C(C)=C\C=C\[C@H](C)[C@H](O)[C@@H](C)[C@@H](O)[C@@H](C)[C@H](OC(C)=O)[C@@H]1C (some centres undefined) | 83.5% | 75.6% | 99.1% | 89.8 | 116 | – | 84.6% | -20.3% (active) | 81.4 |
| CCCCCCCCSc1ncnc2c1ncn2CO | 60.7% | 90.4% | 103% | 60.3 | 83.1 | 78.2% | 95.6% | 86.8% | 62 |
| CN(C)c1ccc(/C=C\c2ccnc3ccccc23)cc1 | -18.1% (active) | 63.6% | 65% | 68.2 | 55.2 | – | 84.9% | -35.5% (active) | 65.4 |
| CC(=O)Oc1c(C)c(OC(C)=O)c2c(c1C(C)=O)OC1CC(=O)C(C(C)=O)=C(O)C21C (centres undefined) | 78.3% | 105% | 102% | 99 | 98.2 | – | 109% | 80.7% | 103 |
